Only some compounds are listed: those with a hit (about 2.9% of all), similar ones and a draw of the others.
Shn3 3UTR inh = Schnurri-3 reporter inhibition in Clone20 osteoblasts; Clone20 osteoblast Shn3 3'UTR firefly luciferase, 24 h; inhibition, % at 12.5 µM; 0.52% of 360,000 active;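 active = mean inhibition of at least 75% with every replicate also reaching 75%; inconclusive = mean inhibition at least 75% but some replicate below; inactive = mean inhibition below 75%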
Peg3 prom inh = Peg3 promoter activity inhibition. inhibition, % at 20 µM. HeLa PEG-Prom luciferase reporter, luminescence, overnight. 1.7% of 360,000 active. AID 588405;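 active = inhibition of at least 50% at 20 µM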
KKLEB cytotox = CF airway cell cytotoxicity counter-screen; KKLEB CF airway cells viability, ATPlite luminescence, overnight; active compounds read low; cells stimulated with P. aeruginosa culture filtrate; activity change (cytotoxicity), % at 5 µM; 0.36% of 360,000 active;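 active = corrected activity change at or below -50% at 5 µM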
EBV LMP1 NFkB = Epstein-Barr LMP1 NF-kappaB reporter inhibition; 0.69% of 350,000 active; LMP1-induced NF-kappaB luciferase reporter cells, luminescence; inhibition, % at 12.5 µM; in the data active = inhibition above about 41%; inconclusive = no clear call, values can overlap the other calls
CF NFkB inh = blocks PAF-induced NF-kB reporter in cystic fibrosis cells; KKLEB NF-kB-GFP reporter, GFP fluorescence overnight; inhibition, % at 5 µM; 0.86% of 360,000 active; AID 588850;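 active = at least 50% inhibition at 5 µM, scaled per plate between neutral and stimulator controls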;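 also: PAF is a Pseudomonas aeruginosa culture filtrate used as stimulus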
TRPM1 prom inh = reduces MITF-dependent TRPM1 promoter luciferase signal; SK-MEL-5 TRPM1 promoter luciferase, 24 h; 0.83% of 330,000 active; inhibition, % at 12.5 µM; AID 488899;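 active = mean inhibition across replicates of 60% or more, whatever share of single replicates reaches that level; inconclusive = some that reach 60%, reason not given; inactive = mean inhibition across replicates below 60%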
A number is an active result; n = inactive; u = inconclusive; x = no result shown.

SMILES	Shn3 3UTR inh	Peg3 prom inh	KKLEB cytotox	EBV LMP1 NFkB	CF NFkB inh	TRPM1 prom inh
Cc1cccc(C)c1NC(=O)NS(=O)(=O)c1ccccc1	n	n	n	n	n	x
O=C(CCN=C1NS(=O)(=O)c2ccccc21)OCc1nnc(-c2ccc([N+](=O)[O-])cc2)o1	n	n	n	n	n	n
COc1ccc(NS(=O)(=O)c2ccc(-c3cnc(C4CC4)o3)cc2)cc1OC	n	n	n	n	n	n
COc1ccc(NC(=O)C(Cl)=C(Cl)Cl)cn1	n	n	n	n	n	n
COC(=S)Nc1cccc(C(F)(F)F)c1	n	n	n	n	n	n
Cc1ccc(NC(=O)COC(=O)C2(CC(=O)NC(C)C)CCCC2)cc1C	n	n	n	n	n	n
CCCCOc1ccc(C(=O)Nc2ccc(OCC(=O)N3CCOCC3)cc2)cc1	n	n	n	n	n	n
CC(=O)C1CCC2C3CCC4CC(=O)CCC4(C)C3C=CC12C (stereo not drawn)	n	n	n	n	n	n
CCc1c(C)nc2ncnn2c1NCCc1ccc(Cl)cc1	88	n	n	n	n	n
CCOC(=O)c1c(NC(=O)C(NCCN(C)C)c2ccccc2)sc2c1CCCC2 (stereo not drawn)	n	106	n	n	n	76
COc1ccc(OC)c(S(=O)(=O)Nc2ccc(O)c3ccccc23)c1	n	67	n	n	64	n
CC(=O)Nc1cccc(C(=O)NN2C(=O)NC3(CCC(C)CC3)C2=O)c1 (stereo not drawn)	n	n	n	n	n	x
NC(N)=N/N=C/c1ccc(Cl)c(Cl)c1	n	99.5	n	x	n	x
COc1cc(OC)cc(-c2nc3ccccc3c(=O)n2OC(=O)c2ccccc2C)c1	n	53	n	n	n	n
COc1ccc(-c2cc(=O)oc3c(C)c(OC(C)C(C)=O)ccc23)cc1 (stereo not drawn)	n	52.2	n	n	n	n
CCCCCCn1c(=O)n2n(c1=O)[C@@H]1CN(S(=O)(=O)c3ccc(C)cc3)C[C@]1(O)[C@@H](OC(=O)Nc1cccs1)C2	n	n	n	n	n	x
CN(C)c1cccc(C(=O)N/N=C/c2ccccc2F)c1	n	n	n	43.8	n	n
CC1CCCN(S(=O)(=O)c2ccc(C(=O)Nc3ccccc3-c3nc4ccccc4[nH]3)cc2)C1 (stereo not drawn)	n	n	-55	n	68	n
O=C(c1ccccc1)n1c2ccccc2c(=O)n1-c1ccccc1CCl	n	n	n	x	n	x
COc1ccc(-c2c(N)cnc(C(=O)O)c2C)c(OCc2ccccc2)c1OC	n	n	n	n	n	x
CC(NC(=O)c1cccc(S(=O)(=O)N2CCCCCC2)c1)c1ccccc1 (stereo not drawn)	n	n	n	n	n	n
OC(CNC1CCCCCC1)COc1cccc2ccccc12 (stereo not drawn)	n	92	n	n	n	n
CNC(=O)OCc1nc(SSC(C)(C)C)n(C)c1COC(=O)NC	96	94	-75	n	78	n
CCC(=O)N1CCN(c2ccc(Cl)cc2NC(=O)c2ccc([N+](=O)[O-])o2)CC1	n	n	n	n	n	67
OCc1ccccc1-c1ccc2nccn2c1	n	n	n	x	n	x
SMILES	Shn3 3UTR inh	Peg3 prom inh	KKLEB cytotox	EBV LMP1 NFkB	CF NFkB inh	TRPM1 prom inh
CC(C)(C)c1ccc(NC(=O)COC(=O)c2ccc3ncsc3c2)cc1	n	n	n	n	n	n
CC(C)CC(=O)/C=C/n1c(=S)oc2ccccc21	96.7	107.0	-76.9	66.4	91.8	76.0
COc1cc(OC)cc(C(=O)Nc2nc(CC(=O)NCc3ccc(F)cc3)cs2)c1	n	n	n	n	n	n
CC1=NOC(=O)/C1=C/c1ccc(-c2ccc(Cl)cc2)o1	u	102	n	n	n	99
CSc1ccc(/C=C/C(=O)OCC(=O)N2CCN(c3ccccc3)CC2)cc1	n	n	n	n	n	n
C=CCn1c(-c2ccc(OC)cc2)csc1=Nc1c(C)n(C)n(-c2ccccc2)c1=O	n	n	n	42	n	n
CCOC(=O)C1=CCN(S(=O)(=O)c2ccc(C)cc2)C1c1ccc(CC)cc1 (stereo not drawn)	n	n	n	x	n	x
NC(COCc1ccccc1)c1csc(NC(=O)Nc2cccc(C(F)(F)F)c2)n1 (stereo not drawn)	n	100	-83	x	86	x
CCn1c(C)cc(C(=O)COC(=O)CNC(=O)c2ccco2)c1C	n	n	n	n	n	x
Cc1nc(C)c(C(=O)Nc2ncc([N+](=O)[O-])s2)o1	n	n	n	49	n	n
Cc1cc(C)c(S(=O)(=O)Nc2nnc(C)s2)c(C)c1	n	n	n	n	n	n
COc1cc(/C=C2\SC(=N)N(c3ccc(F)cc3)C2=O)ccc1O	n	n	n	n	62	n
CCCS(=O)(=O)NC(=O)C1(C)CCCN(C(=O)c2cc(F)ccc2C)C1 (stereo not drawn)	n	n	n	x	n	x
Cn1c(=O)n(CCc2ccccc2)c(=O)c2c1nc1n2CCCN1Cc1ccccc1	n	n	n	n	n	n
CCN1CCN(c2ccc(S(=O)(=O)N3CCCCC3)cc2NC(=O)c2ccc(F)cc2)CC1	n	n	n	n	n	n
CN(C)c1cc[n+](CC(=O)c2ccc(-c3ccccc3)cc2)cc1	n	n	n	n	n	70
CC(C)(C)NC(=O)C1(C)CCC(=O)N1C1CCN(Cc2ccccc2)CC1 (stereo not drawn)	n	n	n	x	n	x
CN(C)S(=O)(=O)c1cccc(NC(=O)c2cncc(Br)c2)c1	n	n	n	n	n	n
COc1cc2c(cc1OC)C(CNC(=O)C=Cc1cc(OC)c(OC)c(OC)c1)C2 (stereo not drawn)	n	n	n	n	n	x
COc1ccc2cc(-c3cc(C(=O)OCC(=O)NC4CCS(=O)(=O)C4)c4ccccc4n3)ccc2c1 (stereo not drawn)	n	n	n	50	n	n
C[C@H]1CCC/C=C/[C@@H]2C[C@H](O)C[C@H]2[C@H](O)[C@H](S(=O)c2ccc(O)cc2)CC(=O)O1 (stereo partly drawn)	87	52	n	n	66	83
C=CCNc1nc2c(c(=O)n(C)c(=O)n2C)n1CCCCCC	88	n	n	n	n	n
